Source: PubChem
CCHFV vOTU inh: CCHFV vOTU protease inhibition | Pep-AMC fluorescence | 370,000 compounds, 0.55% hits | inhibition, % at 11.5 µM; further: 0% = vehicle wells with enzyme and 100% = no enzyme wells
Mtb FBA inh: Mtb fructose-bisphosphate aldolase inhibition. P9WQA3. purified M. tuberculosis FBA, fluorescence read-out. inhibition, % at 1 µM. 360,000 compounds, 2.3% hits. AID 588726; in the data active means inhibition above about 27%;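 further: 0% = vehicle and 100% = reference inhibitor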
Target sequence (P9WQA3 whole entry, looked up): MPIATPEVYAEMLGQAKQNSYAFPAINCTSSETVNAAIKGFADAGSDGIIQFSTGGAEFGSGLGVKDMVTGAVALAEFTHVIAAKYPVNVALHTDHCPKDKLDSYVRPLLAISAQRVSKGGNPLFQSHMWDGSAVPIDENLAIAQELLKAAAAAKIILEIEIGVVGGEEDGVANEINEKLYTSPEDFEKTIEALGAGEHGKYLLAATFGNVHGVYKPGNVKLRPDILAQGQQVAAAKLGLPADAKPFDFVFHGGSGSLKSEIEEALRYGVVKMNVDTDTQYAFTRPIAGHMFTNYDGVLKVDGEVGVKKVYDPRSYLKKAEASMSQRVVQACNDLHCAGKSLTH
3CLpro inhibitor: SARS-CoV 3CLpro protease inhibition. recombinant SARS-CoV 3CLpro, quenched FRET peptide cleavage. 290,000 compounds, 0.14% hits. inhibition, % at 6 µM. AID 1706. P0C6X7; in the data active means inhibition above about 12%
GDH-TPI counter: counter-screen for M. tuberculosis FBA inhibitors: GDH-TPI coupled enzymes. GDH-TPI coupled enzyme counterscreen, NADH absorbance. inhibition, % at 4.8 µM. 360,000 compounds, 1.2% hits. AID 588335;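 further: 0% = DMSO wells and 100% = wells lacking the enzyme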
RecA intein inh: Mtb RecA intein splicing inhibition; P9WHJ3; inhibition, % (concentration not given with the values); 290,000 compounds, 0.75% hits; cell-free RecA intein splicing, fluorescence; in the data active means inhibition above about 30%;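 further: 0% = vehicle wells and 100% = reference inhibitor control wells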
DUSP3 inh: inhibitors of human VHR1 phosphatase (DUSP3) | inhibition, % at 13.3 µM | P51452 | recombinant VHR phosphatase, pNPP absorbance | AID 1654 | 290,000 compounds, 0.52% hits; in the data active means inhibition above about 50%
Target sequence (P51452 whole entry, looked up): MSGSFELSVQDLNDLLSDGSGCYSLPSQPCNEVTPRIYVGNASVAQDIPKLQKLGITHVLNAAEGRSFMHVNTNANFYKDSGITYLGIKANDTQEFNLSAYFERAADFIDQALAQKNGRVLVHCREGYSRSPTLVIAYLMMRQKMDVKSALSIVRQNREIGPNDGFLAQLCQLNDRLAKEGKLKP
* marks the source's active call; other numbers are inactive results; i = inactive; nt = not tested or not shown; + = active, no number. Only some compounds are listed: those with a hit (about 4.7% of all), similar ones and a draw of the others. Unless noted, no stated cut-off is given here; in the data, active means inhibition above about 30%; inactive means the rest.

SMILES | CCHFV vOTU inh | Mtb FBA inh | 3CLpro inhibitor | GDH-TPI counter | RecA intein inh | DUSP3 inh
CC(C)(C)N1C(=O)NC(=O)/C(=C\c2ccc3c(c2)CCN3CCCCl)C1=O | -4 | 1 | 1 | 32* | 2 | 6
COc1cc(C(C)=O)ccc1OCc1cc(C(=O)N(C)CCC2CCCCO2)no1 (stereo unspecified) | -5 | 2 | 0 | 9 | 1 | 58*
CCOc1cc(/C=C(/C#N)c2ccc(F)cc2)ccc1OCc1ccc(C(=O)O)o1 | 26 | 3 | 5 | 34* | 8 | -28
Cc1ccc(Cn2c(=N)c(C(=O)NCC3CCCO3)cc3c(=O)n4ccccc4nc32)cc1 (stereo unspecified) | -106 | 162* | -7 | 4 | i | 26
Brc1ccc(Cn2c(-c3ccc(Br)o3)nc3ccccc32)o1 | 3 | -1 | -4 | 4 | 30* | -6
COCCNC(=O)/C(C#N)=C/c1c(N2CCN(c3ccccc3)CC2)nc2c(C)cccn2c1=O | -86 | 25 | 2 | 7 | -118 | nt
CC(=O)c1ccc(C(=O)N2CCC(CO)(Cc3cccc(C(F)(F)F)c3)CC2)cc1 | 8 | 2 | 1 | -7 | 3 | 53*
O=C(Nc1cccc(C(=O)O)c1)/C(=C\c1ccc2c(c1)OCO2)NC(=O)c1ccccc1 | 8 | -3 | 4 | 25 | 0 | 36
COc1ccc(-c2nc(CS(=O)(=O)CC(=O)NCCCN3CCN(C)CC3)c(C)o2)cc1 | 6 | 3 | -6 | -10 | -1 | 57*
Cc1ccc(CN2CC=CCS2(=O)=O)cc1 | 6 | nt | nt | nt | nt | nt
O=c1c(Cl)c(NCCCO)cnn1-c1nc2ccccc2[nH]1 | 1 | 4 | -4 | 23 | 44* | 13
Cc1n[nH]c2c([N+](=O)[O-])c(=O)[nH]c(=O)n12 | 16 | 0 | nt | 28 | nt | nt
O=C(NCCc1ccc(F)cc1)c1cc2ccccn2n1 | 14 | nt | nt | nt | nt | nt
CN(C)CCC(=O)N1C/C(=C/c2ccccc2)C(=O)/C(=C\c2ccccc2)C1 | 4 | 1 | nt | 35* | nt | nt
C/C(=N\Nc1ccccn1)c1ccc(Br)s1 | 20 | 0 | nt | 38* | 8 | nt
Cc1noc(C)c1C(=O)Nc1nc2ccc(S(C)(=O)=O)cc2s1 | 5 | 1 | 4 | 54* | -3 | 26
COc1cccc(C(=O)N2CCC3(CC2)OCCO3)c1 | -8 | 0 | 5 | -11 | 0 | 20
O=C(NCc1ccccc1)OCCN1C(=O)CCC12CCCCC2 | 5 | nt | nt | nt | nt | nt
CC(C)C(NC(=O)C1CC(=O)N(Cc2ccccc2)C1)c1nc2ccccc2[nH]1 (stereo unspecified) | 3 | -1 | nt | 6 | nt | nt
CCCCNC(=O)CCC(=O)Nc1ccc2nc(N3CCC(C)CC3)cc(C)c2c1 | -21 | 68* | -1 | 9 | 0 | 29
O=C(N/N=C/c1ccc[nH]1)c1cccnc1 | 11 | 0 | 2 | 45* | 0 | 7
CC(OC(=O)c1ccc(S(=O)(=O)N2CCCCC2)cc1)C(=O)NC1CCCCC1C (stereo unspecified) | -4 | -1 | -3 | 4 | 0 | -19
COc1ccccc1N1CCN(S(=O)(=O)c2cc(-c3cc(C)no3)ccc2C(C)C)CC1 | 16 | -1 | 1 | -3 | -4 | -10
O=C1c2ccccc2C(=O)N1OS(=O)(=O)c1ccccc1 | nt | nt | 3 | nt | -1 | 30
O=Cc1ccc(C(=O)OCC(=O)NCc2ccco2)cc1 | 0 | -7 | nt | 9 | nt | nt
SMILES | CCHFV vOTU inh | Mtb FBA inh | 3CLpro inhibitor | GDH-TPI counter | RecA intein inh | DUSP3 inh
COc1ccc(C2CC(=O)N3CN(Cc4ccco4)CSC3=C2C#N)cc1 (stereo unspecified) | 9 | 0 | 1 | -1 | 6 | 14
CCN(CC)c1cc(C)c2cc(NC(=O)c3ccccc3F)ccc2n1 | 4 | 2 | 1 | 0 | 3 | 6
CN1c2ccccc2-c2nc3ccccc3n2C1c1ccncc1 (stereo unspecified) | 8 | 12 | 2 | 20 | -4 | 10
COc1cc(/C=N/Nc2nn3cnnc3c3ccccc23)ccc1O | -4 | -1 | -6 | 32* | -3 | 25
O=C(C=Cc1ccc2c(c1)OCO2)C1CC1 | -1 | 1 | nt | 36* | nt | nt
CCC(=O)Nc1nnc(Cc2ccccc2)s1 | 0 | 0 | -5 | -9 | -4 | -13
CC(=O)Cc1nsc(NC(=O)c2ccc(-c3cc(Cl)ccc3Cl)o2)n1 | 1 | 10 | 1 | 46* | 1 | 20
CCCS(=O)(=O)c1c(S(=O)(=O)CCC)c2cnccn2c1C(=O)c1ccc(OC)cc1 | -3 | -1 | 2 | 10 | -3 | 16
CCN(CC)S(=O)(=O)c1cc(NC(=O)Cn2ncc(Cl)c(Cl)c2=O)ccc1C | 9 | 3 | 2 | 8 | 52* | 27
CC1CN=C(NS(=O)(=O)c2ccccc2)N1 (stereo unspecified) | 0 | 3 | nt | 9 | nt | nt
CC(=O)Nc1cc(OC(C)=O)c2nonc2c1OC(C)=O | 101* | 2 | 37* | 6 | nt | 8
CCCc1c(C(=O)N/N=C/C2CC=CCC2)nnn1-c1nonc1N (stereo unspecified) | 13 | 4 | nt | 9 | nt | nt
COC(=O)[C@H]1[C@@H](O)[C@@]2(O)c3c(OC)cc(OC)cc3O[C@@]2(c2ccc(OC)cc2)[C@@H]1c1ccc(F)cc1 | 1 | nt | nt | nt | nt | nt
Clc1ccc(CO/N=C(\Cn2ccnc2)c2ccc(Cl)cc2Cl)c(Cl)c1 | nt | nt | nt | nt | 32* | nt
COCCCN1C(=O)C(=O)/C(=C(/O)c2ccc(OCC(C)C)cc2C)C1c1cccnc1 (stereo unspecified) | 16 | 0 | 2 | 44* | -2 | -5
Cc1ccc([C@@H]2[C@@H]3C(=O)N(C)C(=O)[C@@H]3[C@]3(C)C(=O)N(Cc4ccc(-c5ccccc5)cc4)CC(=O)N23)o1 | -6 | -2 | -4 | 9 | 0 | -7
O=C(NCCCN1CCCC1=O)C1CCN(S(=O)(=O)c2c(Cl)cccc2Cl)CC1 | 12 | 1 | nt | 5 | 9 | nt
COc1ccc(/C=N/NC(=O)c2[nH]c3ccc(Cl)cc3c2-c2ccccc2)c(C(=O)O)c1OC | 29 | 5 | 3 | 31* | -2 | 30
COc1ccccc1OC(C)C(=O)Nc1nc(-c2ccc(S(=O)(=O)N3CCOCC3)cc2)cs1 (stereo unspecified) | -1 | 3 | 6 | 1 | 0 | 33
CC(C)Sc1nc2c(cnn2-c2ccc(Cl)cc2)c(=O)[nH]1 | -9 | 0 | 1 | -1 | -1 | 21
Cc1c(C)c2ccc(OCC(=O)N3CCN(c4ccc(F)cc4)CC3)c(C)c2oc1=O | 4 | -5 | -2 | 6 | -2 | 2
Cc1c(C)c2c(OCC(=O)N3CCC(C(=O)O)CC3)cc3c(c2oc1=O)CCC(C)(C)O3 | nt | + | 5 | 36* | -1 | 29
Cc1nnc(Sc2cc(NCCO)c([N+](=O)[O-])c3nonc23)s1 | 29 | -10 | 4 | 5 | 93* | 12
O=C(O)c1ccc(-c2cccc(-c3nn4c(=O)cc(N5CCNCC5)nc4s3)c2)cc1 | 9 | -1 | nt | 8 | nt | nt
CC1C(=O)C(C)C(c2cc(Cl)ccc2O)NC1c1cc(Cl)ccc1O (stereo unspecified) | -9 | 2 | -5 | 7 | 50* | -14
Cc1ccc(S(=O)(=O)NC(C(=O)Oc2cc3oc(=O)cc(C)c3cc2Cl)C(C)C)cc1 (stereo unspecified) | -338 | + | 1 | 9 | -74 | 3
